The text below walks through data of PubChem BioAssay (NCI).

Molecules are shown by their SMILES. About 83,000 compounds went through this panel and 20% of them were active in at least one assay; those are over-represented in the sample as a whole.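 Single-concentration screen, 48 h exposure, 96-well plates. Endpoint: percent growth. Below 10 = active.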 Values without a mark were called inactive. Activity calls are given as the source filed them.

The test system of the test is MDA-MB-468 breast. Description: NCI-60 one-dose screen, 48 h (100 = growth as untreated, 0 = no growth, -100 = all killed). The settings on record: 10 µM unless noted.
Turning to `CC(C)C[C@H](C(=O)O)N(C)C(=O)[C@@H]1CCCN1C(=O)[C@H](C)OC(=O)[C@H](CCC(N)=O)NC(=O)[C@@H]1CCC(=O)N1`, the growth was 107%.

As to `COC(=O)c1ccc2[nH]c(O)c(C(=Nc3ccc(N(C)C(=O)CN4CCN(C)CC4)cc3)c3ccc4c(c3)OCO4)c2c1`, the growth is 38.3%.

For the molecule `O=C1NC(=O)/C(=C/c2ccc(Cl)cc2Cl)N1`, the growth is 130%. As to `Cc1[nH]c2ccccc2c(=O)c1CC=C(Cl)Cl`, the growth was -43.2% (active). For `CN(C)C1CCN(C(=O)c2ccc(NC(=O)Nc3ccc(-c4nc(N5CCOCC5)nc(N5CCOCC5)n4)cc3)cc2)CC1`, the growth is -49.1% [2.5 µM] (active). For `NS(=O)(=O)c1ccc(Nc2nc(N/N=C/CCc3ccccc3)nc(Nc3ccccc3)n2)cc1`, the growth was 88.6%. Under `COc1cc2c(cc1O)c(=O)n(CCN(C)C)c1c3cc4c(cc3ncc21)OCO4` stands -57.9% (active); under `CC(=O)c1c(C)nc(SCC(=O)Nc2cccc(O)c2)n1-c1ccc(Cl)cc1`, 79.7%; under `O=C(Nc1cc(C(F)(F)F)cc(C(F)(F)F)c1)Nc1ccc2oc(=O)ccc2c1`, -5.53% (active). Under `C=C1C(=O)O[C@H]2[C@H]1CC/C(COC(=O)NCCc1c[nH]c3ccc(Cl)cc13)=C\CC[C@@]1(C)O[C@@H]21` stands -59% (active); under `C/C(=N\N=C(/C)c1cccc([N+](=O)[O-])c1)c1cccc([N+](=O)[O-])c1`, 86.1%; under `CNC1=C([N+](=O)[O-])C(c2ccc(OC)cc2)C(C#N)=C(c2ccc[nH]2)O1` (stereo not given), 96.1%.

Take `COC1OC(CO)C(OC)C(O)C1O` (stereo not given): the growth was 87.1%. Regarding `COc1ccc(C(c2cc(OC)c(OC)c(OC)c2)N2CCN(Cc3ccccc3)CC2)cc1` (stereo not given), the growth was 53%.

As to `CCCCCCn1c(-c2ccc(C(=O)O/N=C(\N)c3ccc4c(c3)OCO4)cc2)nc(-c2ccccc2)c1-c1ccccc1`, the growth was 43.4%. Under `Cc1ccc(/C=C2\SC(=S)N(c3ccc(F)cc3)C2=O)o1` stands 69.6%.

As for `C=C(C=O)[C@@H]1CC=C(C=O)CC1`, the growth was 20.2%. `CCC(CO)Nc1nc2ccc(Cl)cc2c2ccccc12` (stereo not given): the growth is 33%. Under `O=C1c2cc(Br)ccc2Oc2cc([N+](=O)[O-])ccc2N1c1ccc(I)cc1F` stands 105%; under `O=c1[nH][n+](-c2ccc(Br)cc2)no1`, 86.1%; under `Nc1cccc2c1C(=O)c1cccc(NC(=O)c3ccccc3)c1C2=O`, 10.6%. Under `CC(C)(C)N1CC(OC(N)=O)C1` stands 84.9%. Take `O=c1c2cccc3c(N4CCCC4)ccc(c32)c2nc3ccccc3n12`: the growth was 80.3%. Under `O=C(O)CCCCSCCCCC(=O)O` stands 95.3%. Under `Cc1ccc(NC(=O)c2cc(-c3nc4ccccc4s3)c(=O)n(NS(=O)(=O)c3ccc(Cl)cc3)c2N)cc1` stands 109%; under `CC/C=C\C[C@H](F)C/C=C1/C(=O)C=C[C@@H]1C/C=C\CCCC(=O)O`, 52.6%.

Consider `COC(=O)c1cc(O)c2cc3c(cc2c1-c1cc(OC)c(OC)c(OC)c1)OCO3`, for which the growth is -8.52% (active).

For the molecule `COc1ccc(-c2nnc(N3CCN(C(=O)CN4CCN(c5ccc(OC)cc5)CC4)CC3)nc2-c2ccc(OC)cc2)cc1`, the growth was -54.8% (active).

In the case of `CC(=O)Nc1ccc(C(=O)/C=C/c2ccccc2)cc1`, the growth is 90.8%. Take `Cc1cnc(N)nc1OCCNC(=O)c1cccc(-c2ccc(S(=O)(=O)Nc3ccc4c(c3)N(C(=O)C3CC3)CCC4)cc2)c1`: the growth was 36.8%. Under `Cc1ccccc1/C=C/C(=O)c1cccc(OCCCCOc2cccc(C(=O)/C=C/c3ccccc3C)c2)c1` stands 86.1%; under `O=C(CN1C=NC2C(N3CCOCC3)=NC=NC21)c1ccc(Br)cc1` (stereo not given), 99%; under `CN(C)C1CCC(NC2=CC(=O)C=CC2=O)CC1` (stereo not given), 105%. Regarding `O=Cc1nc2ccccc2[nH]1`, the growth was 108%. With `COc1ccc2cn3c4ccc(O)cc4[nH]c(=O)c3c2c1`, the growth is -11.9% (active). Turning to `CCOC(=O)c1sc(NC(=O)CN2CCC(Cc3ccccc3)CC2)nc1C`, the growth is 98.5%.

Turning to `Nc1nc(Nc2ccc(OCc3cccc(F)c3)cc2)c2c(n1)[nH]c1ccc(O)cc12`, the growth is -17.2% (active). Under `COc1ccc(-c2cc(-c3ccccc3)nc(SCCCC(=O)NO)n2)cc1` stands -50.5% (active); under `C=CCCCC(=O)CCC(=O)OCC1O[C@@H](O[C@@H]2C(O)[C@@H](OC(C)=O)C(C)O[C@H]2O[C@H](CC=C)CCCCC)C(O)[C@@H](OC(=O)/C(C)=C/C)[C@@H]1OC(=O)/C=C/c1ccccc1` (stereo not given in full), -23.6% (active). For `Cc1cc2c(C(=O)NCC#N)cccc2n1-c1nc2c(c(NCc3ccccc3)n1)CCCC2`, the growth is -52.5% (active).
